Here are results for 31 compounds from ChEMBL document CHEMBL1961873, “Compounds: GSK PKIS; Assays: Nanosyn kinase panel” (2012).

Where “and” joins values, the source holds several entries; their conditions need not be identical. Identical values can stand only once.

In this assay the target is T1, NUAK family SNF1-like kinase 1 (Homo sapiens) (UniProt O60285).
T1 sequence (whole entry): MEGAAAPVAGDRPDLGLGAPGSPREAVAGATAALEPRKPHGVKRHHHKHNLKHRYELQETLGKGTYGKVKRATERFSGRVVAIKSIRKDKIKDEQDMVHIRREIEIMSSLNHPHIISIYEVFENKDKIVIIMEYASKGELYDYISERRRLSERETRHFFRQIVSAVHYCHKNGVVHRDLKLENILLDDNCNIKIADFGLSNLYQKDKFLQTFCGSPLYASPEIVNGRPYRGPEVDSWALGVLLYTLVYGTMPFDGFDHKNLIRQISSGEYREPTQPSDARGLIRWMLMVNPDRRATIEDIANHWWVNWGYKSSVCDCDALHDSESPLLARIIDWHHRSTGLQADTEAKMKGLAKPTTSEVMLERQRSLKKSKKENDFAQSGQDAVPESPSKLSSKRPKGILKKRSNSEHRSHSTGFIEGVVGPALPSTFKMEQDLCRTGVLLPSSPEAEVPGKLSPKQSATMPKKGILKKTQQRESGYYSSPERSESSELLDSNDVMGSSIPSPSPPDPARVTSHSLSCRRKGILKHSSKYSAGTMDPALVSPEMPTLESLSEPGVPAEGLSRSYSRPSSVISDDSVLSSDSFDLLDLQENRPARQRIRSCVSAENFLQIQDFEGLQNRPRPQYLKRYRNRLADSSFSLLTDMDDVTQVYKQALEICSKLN
The settings on record: at 1 µM.
For the compound `COc1cccc(-n2ncc3c(N/N=C/c4ccc(C(=O)NCCN(C)C)cc4)ncnc32)c1`, the inhibition stood at 77.2%. Consider `CS(=O)(=O)Nc1ccc(-c2cc(-c3ccccc3)cc(C(N)=O)c2N)cc1`, for which the inhibition was determined as 1.62%.

As to `CCn1c(-c2nonc2N)nc2cncc(C(=O)NCCNC)c21`, the inhibition turned out to be 2.03%. To `NS(=O)(=O)c1ccc(N/N=C2\C(=O)Nc3cccc(CCc4ccncc4)c32)cc1` belongs 62.5%. In the case of `CCOc1ccc2c(-c3ccnc(Nc4cc(OC)cc(C(F)(F)F)c4)n3)cnn2n1`, the inhibition is 21.2%. `Cc1ccc(-c2cc3c(NC(=O)C4CC4)ncnc3o2)cc1`: the inhibition was determined as 6.68%. For the compound `COc1cc2c(cc1Nc1nc(Nc3cccc(F)c3C(N)=O)c3cc[nH]c3n1)N(C(=O)CN1CCN(C(C)C)CC1)CC2`, the inhibition is 5.31%.

On to `Nc1ncnc2occ(-c3ccc(NC(=O)Nc4cc(C(F)(F)F)ccc4F)cc3)c12`, for which the inhibition is 6.07% and 1.77%. As to `CN1CCN(Cc2ccc(-c3cc4ncnc(Nc5ccc(OCc6cccc(F)c6)c(Cl)c5)c4s3)o2)CC1`, the inhibition is 4.56% and 2.98%. Regarding `NC(=O)c1ccc2c(-c3ccnc(NCCCO)n3)c(-c3ccc(F)cc3)nn2c1`, the inhibition worked out at 4.34%.

On to `CN1CCC(n2cnc(-c3ccc(F)cc3)c2-c2ccnc(NCCO)n2)CC1`, for which the inhibition was determined as 0.83%. On to `O=C(O[C@H]1CN[C@H](C#Cc2cc3ncnc(Nc4ccc5c(cnn5Cc5ccccc5)c4)c3s2)C1)N1CCOCC1`, for which the inhibition turned out to be 4.34%. To `Cc1c2ccc(N(C)c3ccnc(Nc4cccc(S(N)(=O)=O)c4)n3)cc2nn1C` belongs 46.2%; to `CNC(=O)c1cncc(/C=C/c2ccccc2C)c1`, 9.32%.

Consider `COc1ccc(Nc2ncc(-c3ccccc3)o2)cc1OC`, for which the inhibition amounted to 61.5%. To `CS(=O)(=O)CCNCc1ccc(-c2ccc3ncnc(Nc4ccc(OCc5ccccc5)cc4)c3c2)o1` belongs 1.06%. Take `CCCNc1cccc(-n2ncc3c(N/N=C/c4ccncc4)ncnc32)c1`: the inhibition turned out to be 36.3%.

Turning to `COc1c(C(N)=O)cc(-c2ccc(Cl)cc2)cc1-c1ccc(S(N)(=O)=O)cc1`, the inhibition was determined as 1.1%. For the compound `COc1cccc(Nc2nccc(-c3cnn4ncccc34)n2)c1`, the inhibition came out at 71%. `CN(c1ccc(NC(=O)NCCN2CCOCC2)cc1)c1ccnc(Nc2ccc(CS(C)(=O)=O)cc2)n1`: the inhibition turned out to be 41.6%. `COc1ccc(-c2nn3ncccc3c2-c2ccnc(Nc3ccc(F)c(F)c3)n2)cc1`: the inhibition came out at 5.51%. To `COc1cc(N2CCN(C(C)C)CC2)ccc1Nc1nc(Nc2cccc(F)c2C(=O)O)c2cc[nH]c2n1` belongs 5.91%. Next, `CC(C)c1ccc(-c2cc(-c3c[nH]nc3-c3ccccn3)ccn2)cc1`: 0.75%. Next, `CS(=O)(=O)Nc1ccc(-c2ccc3c(NC(=O)C4CC4)n[nH]c3c2)cc1`: 2.46%; `Cn1c(-c2nonc2N)nc2cnccc21`: 4.88%; `CS(=O)(=O)CCNCc1ccoc1-c1ccc2ncnc(Nc3ccc(OCc4ccccc4)cc3)c2c1`: 2.12%. Take `O=C(O[C@H]1CN[C@H](C#Cc2cc3ncnc(Nc4ccc5c(ccn5Cc5cc(F)ccc5F)c4)c3s2)C1)N1CCOCC1`: the inhibition amounted to 1.94%. Take `Nc1nccc(-c2c(-c3ccc(F)cc3)ncn2C2CCNCC2)n1`: the inhibition is 8.02% and 2.99%.

As for `COC(=O)Nc1nc2cc(Oc3ccc(NC(=O)Nc4ccccc4)cc3)ccc2[nH]1`, the inhibition is -0.72%. `CNC(=O)c1ncccc1Nc1nc(Nc2cc3c(cc2OC)CCCN3C(=O)CN(C)C)nc2[nH]ccc12`: the inhibition was determined as 8.33%. For the compound `O=C(Nc1n[nH]c2nnc(-c3cccnc3)cc12)C1CC1`, the inhibition came out at 0.53%.

As usually defined, the inhibition is the drop in the measured response relative to a control, in per cent.
